Drawing on ChEMBL document CHEMBL4513216, “Probing the Open Global Health Chemical Diversity Library for Multistage-Active Starting Points for Next-Generation Antimalarials” (ACS Infect Dis, 2020), this text covers INHIBITION for 50 molecules.

The structures appear in SMILES notation. Hit rate of the full screen: of about 69,000 compounds, about 8,600 (12%) showed an effect of 50% or more. For the sample, strong results were picked, then their nearest neighbours and some compounds at random.

For this assay, the system named is Plasmodium berghei. As to the kind of experiment: Screen against P. berghei liver stage (PbLuc), transformed with Luciferase, at 10uM. The format is functional, HepG2. Conditions: tested at 10 uM.
Take `Cc1cc(CN(C)Cc2csc(-c3ccc(C(C)C)cc3)n2)no1`: the INHIBITION worked out at 83.4%.
Turning to `Cc1cc(NCCN)nc(-c2ccccc2O)n1`, the INHIBITION came to 17.7%.
Regarding `O=C(NC1CCCC1)N1CCC2(CC1)CC(Oc1cccnc1)CO2` (stereo not given), the INHIBITION is 9.63%.
On to `Cc1cc(C)c2cc(C(=O)N3CCNC(=O)C3)[nH]c2c1`, for which the INHIBITION stood at 14.3%.
Under `CCC(C)N(C)S(=O)(=O)c1ccc(CCNC(C)=O)s1` (stereo not given) stands 13.7%; under `CNC(=O)[C@@H]1C[C@H]2CN(Cc3ccc(C)s3)C[C@H]2N1C(C)=O`, 34.6%.
Then `Fc1cccc2[nH]c(CN3CCc4cncnc4C3)nc12`, with 52.8%; and `CC(C)n1[nH]c(=O)c2c1NC(=O)CC2c1ccc(S(C)(=O)=O)cc1` (stereo not given), with -2.43%.
Then `Cc1cc(N2CCCN(C(=O)Cc3cccnc3)CC2)ccn1`, with 58.6%.
With `CCN1CC2(CC1=O)CN(Cc1ccsc1)CCN(C(=O)C(C)C)C2` (stereo not given), the INHIBITION is recorded as 20.9%.
`Cc1cccnc1NCCNC(=O)C1CCN(Cc2ccco2)CC1`: the INHIBITION is listed as 48.4%.
Then `O=S(=O)(C1CC1)N1CC[C@H](OCC2CC2)[C@@H]1Cc1cccnc1`, with -4.02%; and `CC(NC(=O)N(C)Cc1cccc(OC(F)F)c1)c1nncn1C` (stereo not given), with 68.2%; and `Cc1cnn(CC(C)NCc2cc(=O)n3ccccc3n2)c1` (stereo not given), with 89.6%.
Under `COc1ccc(C(=O)NCCCNc2ccc(C(F)(F)F)cn2)cc1` stands 34.15%; under `O=C(O)[C@@H]1CN(C(=O)CSCCN2CCCC2)C[C@H]1c1ccccc1`, 39.3%; under `CN(Cc1ccsc1)C(=O)CN1CCCC1Cn1cccn1` (stereo not given), 63.9%.
Regarding `CCn1nc(C)c(CN2CCC(c3ccc(C(=O)O)cc3)C2)c1C` (stereo not given), the INHIBITION worked out at 27.9%.
Under `CC(=O)N1CCc2c(nc(N(C)C)nc2N(C)CCO)C1` stands 31.6%; under `CO[C@H]1CO[C@@]2(CCCN(C(=O)C3CC=CC3)C2)C1`, 22.2%.
Regarding `CC(C)CC(NC(=O)c1cccs1)c1nc2cccnc2n1C` (stereo not given), the INHIBITION worked out at -11.4%.
As to `COc1c(Br)c(CC2CC(CO)=NO2)c(OC)c2c1OCO2` (stereo not given), the INHIBITION was 22.6%.
Under `CC(C)c1nc(C2CCCN(C(=O)CN(C)S(C)(=O)=O)C2)no1` (stereo not given) stands -1.35%; under `COCC(=O)NC(Cc1cc(N(C)C)nc(C2CC2)n1)c1ccccc1` (stereo not given), 51.4%; under `Cc1cc(NC(=O)NC2CCCc3c2cnn3CCO)n(C)n1` (stereo not given), -39.9%.
Under `CCN1CC(COC(=O)c2cc(Br)ccc2F)CC1=O` (stereo not given) stands 8.4%; under `COCCN1CCN(Cc2c(C)noc2C)Cc2ccc(C)nc21`, 33%.
Under `Cc1cc(NCc2cccc(C#N)c2)ccc1Br` stands 44.3%; under `O=C(CC1CCN(c2cccnn2)CC1)Nc1nncs1`, 31.3%; under `CCCOC(C)Cn1ccc2[nH]c(=O)c(C#N)cc2c1=O` (stereo not given), 71.8%.
For the molecule `CN(C)CCN1CCN(Cc2cccs2)Cc2cccnc21`, the INHIBITION is 7.53%.
Under `COCCN1CCC12CCN(C(=O)c1ccc(C)nc1)C2` (stereo not given) stands 54.8%; under `CC(C)C(=O)Nc1ccc(Sc2nncn2C)c(Cl)c1`, 24.8%.
Regarding `Fc1cccc(Cl)c1CNCCOc1ccccn1`, the INHIBITION is given as 27%.
With `Cc1cc(S(=O)(=O)NC(=O)CCc2cccnc2)c(C)s1`, the INHIBITION is 32%.
Under `O=C1CCC(CCC(=O)N2CCC2c2cccs2)=NN1` (stereo not given) stands 11.2%; under `Cc1cnn(CC2CN(CCS(C)(=O)=O)CCO2)c1` (stereo not given), -31.4%.
As for `Cn1cc(NS(=O)(=O)c2ccc(C(F)(F)F)cc2)ccc1=O`, the INHIBITION stood at 60.5%.
Under `CN(C)CCO[C@H]1CN(C(=O)c2ccc[nH]2)[C@@H]2COC[C@H]12` stands 7.65%; under `CC(C)CN(C(=O)Nc1cccnc1)C1CC1`, -18.5%; under `Cc1noc(C)c1CN1CCN(Cc2cccnc2)c2ncccc2C1`, 22.9%.
Under `Cc1nc(NC2CCCC2)c2c(n1)c(C)nn2C` stands 41.5%; under `CC(=O)CCC(=O)N1CCC2(CC1)N=C(CCC(C)C)NC2=O`, -40.7%; under `Cn1cccc1C(O)CNS(=O)(=O)c1ccccc1Br` (stereo not given), -29.2%.
Under `COc1cccc(F)c1CN1CCC(c2nccc(C)n2)C1` (stereo not given) stands 1.35%.
Consider `COc1ccc(Br)cc1SCCCS(C)(=O)=O`, for which the INHIBITION is given as 12.8%.
Then `CCOCc1nc2c(c(N3CCCn4nc(C)cc4C3)n1)CCNCC2`, with 34.9%.
`c1csc(CN2Cc3nccn3CC(Cn3cncn3)C2)c1` (stereo not given): the INHIBITION is -22.1%.
Under `O=C(CC1C=CCC1)Nc1ncn(CC(=O)N2CCCCCC2)n1` (stereo not given) stands 50.6%; under `Cc1nc(CN2CCCC(c3nccs3)C2)cs1` (stereo not given), 24.05%.
